The source of these data is PubChem BioAssay.

Assay [1] addresses Albumin (Bos taurus) (UniProt P02769). Kind of assay: compounds binding labelled BSA control protein – biochemical, small-molecule microarray, Alexa647 label, 635/667 nm fluorescence, artefact control for SMM control protein annotation, profiling panel (AID 1118).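 Further: score merges 667 nm emission intensity and signal-to-noise per printed compound spot.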 The settings on record: BSA-A647 binding, fluorescence 635 nm, higher = more signal.
A short description of assay [2]: probe aXIP binding to arrayed compounds – biochemical, NeuroSMM set, 635/667 nm fluorescence, primary screen (AID 1119).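 Further: probe is the protein aXip251-270 applied at 1 µg/mL to compound-printed slides; binding of probe to printed compounds measured as 667 nm fluorescence plus signal to noise.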 Conditions: small-molecule microarray, higher = more signal, called active from +8 up or from −8 down.
Assay [3] can be described thus: probe aNOTCH3 binding on compound microarray – biochemical, small-molecule microarray, 635/667 nm fluorescence, primary screen (AID 1120).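 Further: probe is a biotin-tagged antibody raised against NOTCH3 rather than NOTCH3 protein; score merges spot fluorescence near 667 nm with spot signal to noise.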 Conditions: higher = more signal.
Assay [4] in a line: probe aNOTCH2 binding on compound microarray – biochemical, small-molecule microarray, 635/667 nm fluorescence, primary screen (AID 1121).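 Further: score merges feature fluorescence read at 667 nm with its signal to noise.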 The settings on record: higher = more signal.
Assay [5] deals with Carbonic anhydrase 2 (Homo sapiens) (UniProt P00918). Put plainly: compounds binding carbonic anhydrase 2 – biochemical, small-molecule microarray, Alexa647-labelled CAII, profiling panel (AID 1122). The settings on record: CAII-A647 binding fluorescence, higher = more signal.
The nature of assay [6]: COS7 lysate on small-molecule microarray, probe aHis, 635 nm (AID 1123).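 Further: z-score combines 667nm fluorescence intensity with signal-to-noise per printed compound spot.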 The settings on record: COS7 cell lysate, fluorescence, higher = more signal.
Assay [7] in a line: probe aLAP1 signal on lysate-treated microarray – cell lysate, small-molecule microarray, COS7 lysate, primary screen (AID 1124).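 Further: lysate comes from COS7 cells expressing LAP1 and is applied at 0.3 µg/mL; score merges spot fluorescence near 667 nm with signal-to-noise over triplicate slides.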 The settings on record: probe aLAP1, fluorescence, higher = more signal.
Assay [8] deals with Sam68 (KHDRBS1). Kind of assay: compounds binding KHDRBS1 protein – biochemical, small-molecule microarray, 635 nm fluorescence, primary screen (AID 1125).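 Further: score merges 667 nm channel intensity with signal to noise over triplicate slides.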 Conditions: higher = more signal.
Assay [9] concerns Chordin-like protein 2 (CHRDL2). Put plainly: compounds binding chordin-like 2 – biochemical, small-molecule microarray, 635 nm fluorescence, primary screen (AID 1126).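 Further: printed compound slides probed with Chrdl2 protein at 4 µg/mL for 1 h at 4 C; score merges 667 nm emission intensity with signal to noise over three replicate slides.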 The settings on record: fluorescence 635 nm, higher = more signal.
Assay [10] deals with Concanavalin-A (Canavalia ensiformis) (UniProt P02866). Put plainly: compounds binding concanavalin A lectin – biochemical, small-molecule microarray, Alexa647 label, 635 nm, artefact control for SMM control protein annotation, primary screen (AID 1127).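 Further: z combines 667 nm emission intensity with signal-to-noise across three replicate slides.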 Conditions: ConA-A647 binding fluorescence, higher = more signal.

Calls of active or inactive are those of the source.

Sequence of Concanavalin-A (Canavalia ensiformis) (P02866 whole entry, looked up): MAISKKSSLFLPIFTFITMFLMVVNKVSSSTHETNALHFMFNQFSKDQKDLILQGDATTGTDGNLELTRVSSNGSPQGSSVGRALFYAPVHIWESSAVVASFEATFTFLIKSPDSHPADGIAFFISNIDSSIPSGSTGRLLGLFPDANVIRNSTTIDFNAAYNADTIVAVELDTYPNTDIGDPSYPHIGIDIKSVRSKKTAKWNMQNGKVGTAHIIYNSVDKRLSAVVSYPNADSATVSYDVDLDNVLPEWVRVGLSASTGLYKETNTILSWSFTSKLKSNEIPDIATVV
Sequence of Albumin (Bos taurus) (P02769 whole entry, looked up): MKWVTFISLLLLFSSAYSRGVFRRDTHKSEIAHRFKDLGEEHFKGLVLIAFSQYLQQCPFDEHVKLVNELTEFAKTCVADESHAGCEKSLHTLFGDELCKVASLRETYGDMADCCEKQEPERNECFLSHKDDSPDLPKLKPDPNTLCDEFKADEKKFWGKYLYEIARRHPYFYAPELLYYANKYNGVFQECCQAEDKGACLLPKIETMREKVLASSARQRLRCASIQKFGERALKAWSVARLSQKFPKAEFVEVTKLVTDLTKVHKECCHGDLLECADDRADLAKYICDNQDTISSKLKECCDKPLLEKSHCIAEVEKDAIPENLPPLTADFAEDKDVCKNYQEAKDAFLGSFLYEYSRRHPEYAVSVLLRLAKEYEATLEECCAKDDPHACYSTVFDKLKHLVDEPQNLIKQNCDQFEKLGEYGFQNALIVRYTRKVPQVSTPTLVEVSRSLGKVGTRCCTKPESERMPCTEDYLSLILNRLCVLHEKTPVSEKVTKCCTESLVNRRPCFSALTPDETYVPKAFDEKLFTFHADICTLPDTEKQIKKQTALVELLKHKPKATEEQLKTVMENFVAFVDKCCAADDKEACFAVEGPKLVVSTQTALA

Turning to `Cn1c(=O)n2n(c1=O)[C@H]1[C@H](O)[C@@H]3O[C@@H]3C(=NOCc3ccccc3)[C@H]1CC2`, the composite z-score is 0.0494 in [1]; -0.112 in assay [3]; -0.14 in assay [4]; 0.487 in assay [5]; 0.444 in [6]; -0.0493 in assay [7]. Moreover, the composite z-score in assay [8] was 0.557; in assay [9], -0.37; in assay [10], -0.136. Moreover, the composite Z-score in [2] was -0.054 (inactive).

For `COC(=O)[C@H](C)NC(=O)CCC1CC(OC(=O)NCc2cccc3ccccc23)CC2(CCCC(COC(=O)NCC(c3ccccc3)c3ccccc3)O2)O1` (stereo not given in full), the composite z-score in assay [1] was 0.576; in assay [3] it was 0.0242; in assay [4], -0.0895; in [5], 0.553; in [6], 1.27; in [7], 0.433. The composite z-score in assay [8] was 1.32; in [9], -0.087; in [10] it was 0.423. In addition, the composite Z-score in assay [2] is -0.171 (inactive).

On to `O=C1CCCC=C1C(CCc1ccccc1)OC(=O)c1ccc(Br)cc1` (stereo not given), for which the composite z-score in assay [1] is -0.457; in assay [3], -0.104; in assay [4], -0.146; in [5] it was -0.475; in [6] it was 0.214; in assay [7] it was -0.815. Further, the composite z-score was -1.4 in assay [8], 0.388 in [9] and -0.612 in [10]. In [2], the composite Z-score was -0.727 (inactive).

Regarding `COC(=O)CC=C[C@@H](C)[C@@H]1C=C[C@H](O)[C@@H](CO)O1`, the composite z-score is 0.0642 in assay [1]; -0.364 in assay [3]; -0.0717 in assay [4]; -0.184 in assay [5]; 0.189 in assay [6]; -0.171 in assay [7]. Further, the composite z-score is -0.111 in assay [8], 0.951 in assay [9] and -0.379 in assay [10]. The composite Z-score in [2] was 0.0543 (inactive).

Regarding `CCN1C(=O)[C@H]2[C@H]3[C@H](O)[C@H](O)CC(=O)[C@H]3CC[C@H]2C1=O`, the composite z-score is 0.234 in [1]; -0.0921 in assay [3]; -0.0793 in [4]; 0.0164 in [5]; -0.209 in assay [6]; 0.0555 in [7]. In addition, the composite z-score in [8] was found to be 0.47; in assay [9], 0.689; in assay [10] it was 0.541. Besides, the composite Z-score in assay [2] is -0.274 (inactive).

Turning to `COC(=O)[C@H]1[C@@H](O)[C@@]2(O)c3ccccc3O[C@@]2(c2ccccc2)[C@@H]1c1ccccc1`, the composite z-score is -0.642 in assay [1]; -0.1 in assay [3]; -0.133 in assay [4]; 0.18 in assay [5]; 0.19 in [6]; -0.221 in [7]. The composite z-score was -0.926 in assay [8], 0.14 in [9] and -0.246 in assay [10]. In assay [2], the composite Z-score was 1.97 (inactive).

Take `C#CCCCON=C1C[C@@H](O)[C@@H](O)[C@@H]2[C@@H]3C(=O)N(C(C)(C)C)C(=O)[C@@H]3CC[C@H]12`: the composite z-score is 0.725 in assay [1]; 0.0306 in assay [3]; -0.0272 in [4]; -0.466 in assay [5]; 0.126 in assay [6]; 0.0192 in assay [7]. In addition, the results for the composite z-score in [8], in assay [9] and in assay [10] were -0.454, 0.557 and -0.482, respectively. The composite Z-score in assay [2] is -0.483 (inactive).

For `COC(=O)[C@@H]1CC[C@H](C)[C@@H](c2ccc(C)cc2)N1C(=O)c1ccc(C=NOCC[C@@H]2C=C[C@H](OC(C)=O)[C@@H](COC(C)=O)O2)cc1`, the composite z-score was -0.129 in assay [1]; 0.088 in assay [3]; -0.1 in assay [4]; -0.0127 in assay [5]; 0.148 in [6]; -0.552 in assay [7]. For the same compound, the composite z-score in [8] came to 0.926; in assay [9] it was 0.772; in assay [10] it was 0.658. The composite Z-score in assay [2] was -0.2 (inactive).

On to `CC(C)=CCCC(C)=CCON=C1C[C@@H](O)[C@@H](O)[C@@H]2[C@@H]3C(=O)N(C(C)(C)C)C(=O)[C@@H]3CC[C@@H]12`, for which the composite z-score was 0.0038 in assay [1]; -0.127 in assay [3]; -0.0859 in assay [4]; -0.0211 in [5]; -0.13 in assay [6]; -0.0115 in [7]. Moreover, the composite z-score in [8] was determined as 0.383; in [9], 0.129; in [10] it was 0.411. The composite Z-score in assay [2] was -0.204 (inactive).

`O=c1n(Cc2cc3c(cc2Cl)OCO3)c(=O)n2n1CC[C@@H]1C(=NOCc3ccccc3)[C@H]3O[C@H]3[C@@H](O)[C@@H]12`: the composite z-score in assay [1] is 0.0524; in [3], 0.106; in [4], -0.0495; in assay [5], 0.177; in assay [6], 0.155; in [7] it was 0.708. Moreover, the figures for the composite z-score in assay [8], in assay [9] and in assay [10] were 0.529, 0.6 and 0.223, respectively. Moreover, the composite Z-score in assay [2] was 0.0993 (inactive).

As to `COC(=O)[C@H](C)NC(=O)CCC1CC(OC(=O)NCc2ccc3c(c2)OCO3)CC2(CCCC(COC(=O)NCC(c3ccccc3)c3ccccc3)O2)O1` (stereo not given in full), the composite z-score in assay [1] is 0.409; in assay [3] it was 0.0159; in assay [4], -0.123; in assay [5], 0.478; in assay [6] it was 1.29; in assay [7] it was 0.165. For the same compound, the composite z-score is 1.29 in assay [8], 0.738 in assay [9] and 1.12 in assay [10]. Moreover, the composite Z-score in [2] is 0.265 (inactive).

On to `CO[C@@H]1COC(=O)CC=C[C@@H](C)[C@@H]2C=C[C@H](O)[C@@H](COC(=O)CC=C[C@H]1C)O2`, for which the composite z-score in assay [1] is -0.806; in assay [3] it was -0.124; in assay [4], -0.166; in assay [5], -0.257; in [6], -1.01; in assay [7] it was 0.146. The composite z-score was 0.141 in assay [8], 1.14 in [9] and -0.629 in assay [10]. Also, in [2], the composite Z-score was 0.718 (inactive).

For `CC(C)CON=C1C[C@@H](O)[C@@H](O)[C@@H]2[C@@H]3C(=O)N(c4ccc(F)cc4F)C(=O)[C@@H]3CC[C@H]12`, the composite z-score in assay [1] is 0.541; in assay [3] it was -0.122; in [4], -0.17; in [5], 0.501; in assay [6], 0.602; in [7] it was 0.311. The values for the composite z-score in assay [8], in assay [9] and in [10] were 1.28, 0.554 and 0.303, respectively. Moreover, the composite Z-score in assay [2] is 0.109 (inactive).

As for `CC(C)(C)N1C(=O)[C@H]2[C@H]3[C@H](O)[C@H](O)CC(=NOCc4ccccc4)[C@H]3CC[C@H]2C1=O`, the composite z-score in assay [1] is 0.0116; in assay [3] it was 0.0961; in [4], -0.057; in assay [5] it was -0.0598; in [6], 0.376; in assay [7], 0.699. The composite z-score in assay [8] is -0.217; in assay [9], 0.737; in assay [10] it was -0.344. Moreover, the composite Z-score in assay [2] is -0.491 (inactive).

`CCOC(=O)[C@H](CC(C)C)NC(=O)CCC1CC(OC(=O)NCCc2ccc(F)cc2)CC2(CCCC(COC(=O)NCCc3ccc(Cl)cc3)O2)O1` (stereo not given in full): the composite z-score in [1] is 0.587; in assay [3], 0.163; in assay [4], -0.0495; in assay [5] it was 0.606; in assay [6], 1.61; in [7] it was 0.037. In addition, the composite z-score in [8] is 1.03; in assay [9], 0.446; in assay [10], -0.485. Also, the composite Z-score in assay [2] is 0.133 (inactive).

As for `O=C1CCCC=C1C(O)CCCCBr` (stereo not given), the composite z-score is 0.956 in assay [1]; 0.0242 in assay [3]; 0.0377 in assay [4]; 0.778 in assay [5]; 1.1 in assay [6]; -0.101 in assay [7]. The composite z-score in [8] was 0.381; in assay [9], 0.0069; in [10] it was 1.09. Besides, in [2], the composite Z-score was 1.36 (inactive).

As to `CCN1C(=O)[C@H]2[C@H]3[C@H](O)[C@H](O)CC(=NO[C@@H](C)c4cn([C@H](CO)Cc5ccccc5)nn4)[C@@H]3CC[C@H]2C1=O`, the composite z-score in assay [1] is 0.233; in assay [3], -0.0581; in assay [4], -0.184; in assay [5], 0.556; in assay [6], 0.875; in assay [7] it was 0.547. Also, the composite z-score in assay [8] came to 1.28; in [9] it was 0.399; in assay [10] it was 0.941. In addition, the composite Z-score in assay [2] is 0.299 (inactive).
